Screening data from PubChem BioAssay.
KinaseGlo FLuc = counter-screen: inhibitors of Kinase-Glo firefly luciferase; Q27757; Kinase-Glo luciferase, ATP luminescence, 8 min; Potency, µM (top dose mostly 38.3 µM), for inactives: top-dose activity change, negative = inhibition, most hits filed as inhibitors; 200,000 tested, 0.28% active; AID 1379; further: on the % scale 0 is the no-effect control and ±100 the full control effect; nearly all actives have a fitted effect of over 60% in size
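Compound is pinned into ATP-containing buffer (10 uM ATP, imidazole pH 7.2, 7 mM MgCl2). Kinase-Glo luciferase reagent is then added. Light output is recorded following an 8-min room-temperature incubation.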
ELG1 genotox = genotoxicity induction in ELG1-luciferase HEK293T cells | Potency, µM (titrated, usually from 46 µM), for inactives: at the top dose activity change, positive = activation, usual class: activators | HEK293T ELG1-luciferase reporter, luminescence, 16 h | 330,000 tested, 1.3% active | AID 504466; further: % of control where 0% means no effect; nearly all actives have a fitted effect of over 60% in size
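Genotoxicity was scored as increased ELG1-luciferase reporter signal, measured by ONE-Glo luminescence (30 min, room temperature). Compound or vehicle exposure of the HEK293T reporter cells lasted 16 hr at 37°C.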
SMN2 splice up = SMN2 splice variant enhancement. HEK293 SMN2-luciferase splicing reporter, luminescence, 30-36 h. Potency, µM (series often up to 46.1 µM), for the others: at the top dose activity change, positive = activation, actives largely listed as activators. 210,000 tested, 2.8% active. AID 1458; further: % of control where 0% means no effect; nearly all actives have a fitted effect of over 55% in size
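HEK293 cells carry an SMN2 […]–luciferase reporter in which exon 7 inclusion puts luciferase in frame. Cells were plated 10-12 h before compound addition, then incubated 30-36 h at 37C. ONE-Glo luminescence was read; sodium butyrate at 4.5 mM final served as control.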
Rab9 prom act = activates the Rab9 promoter | Huh7 Rab9 promoter-luciferase reporter, luminescence, 24 h | Potency, µM (highest dose often 9.22 µM), without a hit: top-dose activation, negative = inhibition, usual class: activators | 320,000 tested, 2.8% active; further: % of control where 0% means no effect; nearly all actives have a fitted effect of over 60% in size
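Luciferase signal after 10 min detection reagent at ambient indicates Rab9 promoter upregulation; stably transfected Huh7 cells were treated 24 h with compound in DMSO at 37 °C, 5% CO2.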
NPC1 prom act = activators of NPC1 promoter; AID 485313; Huh7 NPC1 promoter luciferase reporter, 24 h; Potency, µM (series often up to 9.22 µM), for the others: at the top dose activation, usual class: activators; 320,000 tested, 2.4% active; further: % of control where 0% means no effect; nearly all actives have a fitted effect of over 60% in size
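Stable NPC1-promoter luciferase Huh7 line; cpd (DMSO) 24 h, 37 °C, 5% CO2; Amplite luciferase reagent 10 min RT; luminescence readout. qHTS format.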
FLuc counter = inhibits or activates purified firefly luciferase, miR-21 counter-screen. Potency, µM (highest dose often 57.5 µM), inactives show top-dose activity change, negative = inhibition, usual class: inhibitors. 360,000 tested, 6.9% active. P08659. purified FLuc, Km substrates, luminescence inhibition;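 further: plate controls were vehicle for no effect and reference inhibitor for full effect; nearly all actives have a fitted effect of over 55% in size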
Target sequence (P08659 whole entry, looked up): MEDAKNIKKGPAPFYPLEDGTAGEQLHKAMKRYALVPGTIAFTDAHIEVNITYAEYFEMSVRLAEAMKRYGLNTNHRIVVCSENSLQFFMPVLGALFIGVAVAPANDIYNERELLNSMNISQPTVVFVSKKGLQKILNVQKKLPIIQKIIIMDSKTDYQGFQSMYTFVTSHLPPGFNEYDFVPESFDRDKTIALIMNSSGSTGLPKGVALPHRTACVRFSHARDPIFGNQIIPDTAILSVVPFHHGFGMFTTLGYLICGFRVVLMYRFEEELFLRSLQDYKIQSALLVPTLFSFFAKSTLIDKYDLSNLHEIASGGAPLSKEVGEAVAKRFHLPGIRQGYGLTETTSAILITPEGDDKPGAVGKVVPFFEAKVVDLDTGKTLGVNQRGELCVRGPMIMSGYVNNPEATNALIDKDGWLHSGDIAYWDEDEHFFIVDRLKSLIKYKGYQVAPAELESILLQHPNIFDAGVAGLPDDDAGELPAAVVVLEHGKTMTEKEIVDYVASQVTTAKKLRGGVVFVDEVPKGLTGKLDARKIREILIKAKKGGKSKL
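Purified P. pyralis luciferase (10nM final) with 10uM D-luciferin and 10uM ATP (Km levels) in 50mM Tris acetate pH 7.5, 10mM Mg acetate, 0.01% Tween-20, 0.05% BSA; qHTS 6-point titration, ~60 µM downward; luminescence read.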
Active calls of the source: *; ? = inconclusive; nt = no result shown; ! = a repeat was not active; [ ] = remark or other dose. Hits are enriched below; roughly 7.4% of the tested compounds scored in any of these assays. The call rests on the fitted dose curve; in most records, active means well fitted curve in the direction sought with a large enough effect; inconclusive means small, poorly fitted or top-dose-only effect, or another doubt; inactive means no such curve, though single readings can be large; an effect the other way counts as inactive or inconclusive. Potency means the concentration at half of the fitted maximal effect.

SMILES	KinaseGlo FLuc	ELG1 genotox	SMN2 splice up	Rab9 prom act	NPC1 prom act	FLuc counter
Cc1onc(-c2ccccc2Cl)c1C(=O)OCC(=O)c1ccc2c(c1)OCCO2	-2.3%	-8.9%	13.1%	6.7%	7.1%	4.78µM*
Cc1cc2c(C(C)C)c(O)c(O)c(C=O)c2c(O)c1-c1c(C)cc2c(C(C)C)c(O)c(O)c(C=O)c2c1O	-0.2%	?	-91.5%	-40.9%[46.1 µM]	-31.2%[46.1 µM]	13.5µM*!
N#CCBr	nt	nt	-4.1%	nt	nt	nt
CC1CCN(CC(=O)c2ccccc2Cl)CC1	-2.8%	?	?	?	22.7%	10.7µM*
Cc1nn(-c2ccccc2)c(Cl)c1/C=N\NC(=O)c1cnccn1	2.1%	14.0%	?	21.7%	16.2%	6.01µM*
Cc1ccc(S(=O)ON2CCC(C(=O)O)(c3ccccc3)CC2)cc1 (stereo not drawn)	0.4%[7.66 µM]	nt	-1.5%[9.22 µM]	nt	nt	nt
CCCCC(=O)N/N=C/c1c(O)n(Cc2ccco2)c(=O)[nH]c1=O	-3.8%	-0.6%	4.7%	1.1%	-3.2%	-1.8%
CC(C)c1cc2c(c(O)c1O)[C@@]1(C(=O)O)CCCC(C)(C)[C@@H]1CC2	0.8%[39.9 µM]	nt	nt	nt	nt	nt
COc1ccc(-c2cc(=NCCC(=O)O)c3cc(C)ccc3o2)cc1	1.2%	?	nt	?	?	13.5µM*
Cn1c(=O)cc(SCC(=O)N2CCC3(CC2)OCCO3)c2ccc(Cl)cc21	-2.6%	14.2%	20µM*	-2.4%	-1.3%	1.0%
O=C(N/N=C/c1c(O)n(C2CCCCC2)c(=S)[nH]c1=O)c1ccccc1	nt	?	nt	-0.9%	-0.8%	-13.4%
On1ccccc1=S	nt	-52.7%	nt	-35.7%	-23.6%	8.49µM*
COc1ccc(N2C(=O)/C(=C/C=C/c3ccccc3[N+](=O)[O-])C(=O)NC2=S)cc1	1.5%	-0.6%	-7.4%	1.3%	-0.7%	23.9µM*
COc1ccc(NC(=O)CSc2nc(-c3ccco3)cc(C(F)(F)F)n2)cc1OC	nt	nt	-47.7%	nt	nt	2.7%
CSc1ccc(C(c2c(O)c3ccccc3oc2=O)c2c(C)n(C)n(-c3ccccc3)c2=O)cc1 (stereo not drawn)	1.2%	0.2%	-7.7%	-2.6%	1.8%	?
CC(C)(C)c1ccc(C(=O)Nc2ccc3nc(SCC(=O)N4CCCC4)sc3c2)cc1	nt	nt	nt	nt	nt	7.57µM*
O=C(Cl)c1ccccc1F	nt	nt	-8.1%	nt	nt	nt
CCOc1ccc(-c2cn3c(n2)sc2cc(C(=O)N4CCCC(C)C4)ccc23)cc1 (stereo not drawn)	nt	nt	-0.4%	nt	nt	4.26µM*
O=C(O)c1cccc(N=Nc2c(O)[nH]c(=O)[nH]c2=O)c1	nt	-1.8%	nt	26.7%	-3.8%	15.1µM*
CC(=O)[O-].CC(=O)[O-].O.O.[Cd+2]	nt	nt	-51.0%	nt	nt	nt
Nc1ccccc1C(=O)OCC(=O)N1CCc2ccccc21	-9.2%	9.2µM*	35.0%	2.51µM*	?	9.53µM*
CN[C@H](Cc1ccccc1)c1cccc(OC)c1O	-1.2%[7.66 µM]	nt	-20.2%[9.22 µM]	nt	nt	nt
N#CC(C#N)=NNc1ccc(OC(F)(F)F)cc1	2.7%	nt	-43.9%	nt	nt	nt
CCN1C(=O)C(=C2C=C(C)OC(C)=C2)C(=O)N(CC)C1=S	2.5%	3.7%	8.5%	-1.1%	-3.6%	-2.8%
CN=C=S	nt	nt	4.5%	nt	nt	nt
SMILES	KinaseGlo FLuc	ELG1 genotox	SMN2 splice up	Rab9 prom act	NPC1 prom act	FLuc counter
N=C1c2ccccc2CN1CC(=O)c1ccccc1	-5.2%	?	11.2µM*	?	5.8%	15.1µM*
Oc1ccc(Cl)cc1CN1CCN(Cc2ccccc2)CC1	-4.2%	-3.9%	-9.9%	-5.3%	-2.3%	?
CC1(C)CN=C(Nc2nc3ccccc3s2)S1	-0.6%	5.8µM*	12.6µM*	0.631µM*	1.78µM*	3.38µM*
Cc1c(C(c2ccc(Br)cc2)c2c(O)c3ccccc3oc2=O)c(=O)n(-c2ccccc2)n1C (stereo not drawn)	-1.0%	6.2%	-12.3%	-7.4%	-5.0%	12µM*
CC(=O)[O-].CC(=O)[O-].CC(=O)[O-].[Cr+3]	nt	nt	-16.4%	nt	nt	nt
CCC(Cl)[N+](=O)[O-] (stereo not drawn)	nt	nt	6.1%	nt	nt	nt
CC1CCN(CC(=O)c2ccc3c(c2)OCCO3)CC1	-0.7%	?	12.6µM*	?	?	10.7µM*
Cc1cc(C(=O)CS(=O)(=O)c2ccccc2)cc(C)c1OC(=O)N(C)C	-25.6%	2.6%	10µM*	0.794µM*	3.16µM*	6.75µM*
CN(CCC(=O)O)C1=Nc2ccc(Cl)cc2C(c2ccccc2)=[N+]([O-])C1	1.8%[7.66 µM]	nt	3.7%[9.22 µM]	nt	nt	nt
CN1C(=O)C(=Cc2ccc(N3CCOCC3)c([N+](=O)[O-])c2)C(=O)N(C)C1=O	0.9%	6.0%	-5.9%	-5.6%	-2.0%	?
N#CC(C#N)=NNc1ccc(-n2ccc(C(F)(F)F)n2)cc1	nt	-15.9%	nt	-40.7%	-35.5%	15.1µM*
O=C1NC(=O)C(=Cc2ccc(N3CCN(C(=O)c4ccccc4)CC3)c([N+](=O)[O-])c2)C(=O)N1	nt	1.0%	nt	1.6%	-0.2%	21.3µM*
CCCSc1ccc2nc(NC(=O)OC)[nH]c2c1	-6.6%	-1.3%	?	17.1%	23.7%	3.01µM*
Cc1ccc(Sc2ccc(C=C3C(=O)N(C)C(=O)N(C)C3=O)o2)cc1	-2.8%	6.3%	-2.8%	25.4%	1.0%	15.1µM*
[O-][Br+2]([O-])O	nt	nt	-3.7%	nt	nt	nt
COc1ccc(-c2cc(=Nc3ccccc3)c3cc(C)ccc3o2)cc1	-3.1%	?	?	20.8%	5.9%	26.9µM*
Cc1ccc(Cn2cc(C=O)c(-c3ccc(C)cc3)n2)cc1	1.8%	?	?	?	24.7%	16.9µM*
O=C(c1ccccc1)c1ccc(N=Nc2c(O)[nH]c(=O)[nH]c2=O)cc1	-0.2%	12.2%	3.3%	?	-9.0%	0.9%
O=C(N/N=C/c1c(O)n(C2CCCCC2)c(=S)[nH]c1=O)c1ccccc1O	nt	2.9%[9.26 µM]	nt	7.5%	1.0%	15.1µM*
CCCCn1c(=O)c(C(=O)Nc2nc3ccccc3[nH]2)c(O)c2ccccc21	-0.5%	?	-21.6%	17.6%	3.8%	5.7%
Cc1onc(-c2c(Cl)cccc2Cl)c1/C(N)=N/OC(=O)N(C)C	nt	-0.3%	nt	-4.9%	-1.6%	0.1%
Cc1ccc(CNC(=O)c2ccccc2NC(=O)c2nsc3ccccc23)cc1	nt	nt	nt	nt	nt	16.9µM*
O[C@H](CN1CC1)[C@@H](O)CN1CC1	-4.6%[7.66 µM]	nt	-12.5%[9.22 µM]	nt	nt	nt
